The source of these data is ChEMBL document CHEMBL1961873, “Compounds: GSK PKIS; Assays: Nanosyn kinase panel” (2012).

The structures appear in SMILES notation.

Assay [1] deals with Platelet-derived growth factor receptor beta (Homo sapiens) (UniProt P09619). The settings on record: at 1 µM.
Assay [2] has as its target Tyrosine-protein kinase FRK (Homo sapiens) (UniProt P42685). The settings on record: at 0.1 µM.
Assay [3] has the same target. The settings on record: at 1 µM.
Assay [4] addresses Protein-tyrosine kinase 2-beta (Homo sapiens) (UniProt Q14289). The settings on record: at 0.1 µM.
For assay [5] the target is unchanged. The settings on record: at 1 µM.
For assay [6], the target named is Proto-oncogene tyrosine-protein kinase receptor Ret (Homo sapiens) (UniProt P07949). As to conditions: at 0.1 µM.
Assay [7] shares this target. As to conditions: at 1 µM.
Assay [8] concerns Proto-oncogene tyrosine-protein kinase receptor Ret (Homo sapiens), P07949 [V804L]. The settings on record: at 0.1 µM.
Assay [9] shares this test system. The settings on record: at 1 µM.
Assay [10] concerns Proto-oncogene tyrosine-protein kinase receptor Ret (Homo sapiens), P07949 [Y791F]. As to conditions: at 0.1 µM.
For assay [11] the test system is unchanged. As to conditions: at 1 µM.
The target in assay [12] is Macrophage-stimulating protein receptor (Homo sapiens) (UniProt Q04912). The settings on record: at 0.1 µM.
The target is the same in assay [13]. The settings on record: at 1 µM.
Assay [14] addresses Proto-oncogene tyrosine-protein kinase ROS (Homo sapiens) (UniProt P08922). The settings on record: at 0.1 µM.
Assay [15] has the same target. The settings on record: at 1 µM.
In assay [16] the target is Proto-oncogene tyrosine-protein kinase Src (Homo sapiens) (UniProt P12931). The settings on record: at 0.1 µM.
Assay [17] has the same target. As to conditions: at 1 µM.
Assay [18] has as its target Tyrosine-protein kinase Srms (Homo sapiens) (UniProt Q9H3Y6). The settings on record: at 0.1 µM.
Assay [19] shares this target. As to conditions: at 1 µM.
Assay [20] addresses Tyrosine-protein kinase SYK (Homo sapiens) (UniProt P43405). As to conditions: at 0.1 µM.

Sequence of Proto-oncogene tyrosine-protein kinase receptor Ret (Homo sapiens) (P07949 whole entry): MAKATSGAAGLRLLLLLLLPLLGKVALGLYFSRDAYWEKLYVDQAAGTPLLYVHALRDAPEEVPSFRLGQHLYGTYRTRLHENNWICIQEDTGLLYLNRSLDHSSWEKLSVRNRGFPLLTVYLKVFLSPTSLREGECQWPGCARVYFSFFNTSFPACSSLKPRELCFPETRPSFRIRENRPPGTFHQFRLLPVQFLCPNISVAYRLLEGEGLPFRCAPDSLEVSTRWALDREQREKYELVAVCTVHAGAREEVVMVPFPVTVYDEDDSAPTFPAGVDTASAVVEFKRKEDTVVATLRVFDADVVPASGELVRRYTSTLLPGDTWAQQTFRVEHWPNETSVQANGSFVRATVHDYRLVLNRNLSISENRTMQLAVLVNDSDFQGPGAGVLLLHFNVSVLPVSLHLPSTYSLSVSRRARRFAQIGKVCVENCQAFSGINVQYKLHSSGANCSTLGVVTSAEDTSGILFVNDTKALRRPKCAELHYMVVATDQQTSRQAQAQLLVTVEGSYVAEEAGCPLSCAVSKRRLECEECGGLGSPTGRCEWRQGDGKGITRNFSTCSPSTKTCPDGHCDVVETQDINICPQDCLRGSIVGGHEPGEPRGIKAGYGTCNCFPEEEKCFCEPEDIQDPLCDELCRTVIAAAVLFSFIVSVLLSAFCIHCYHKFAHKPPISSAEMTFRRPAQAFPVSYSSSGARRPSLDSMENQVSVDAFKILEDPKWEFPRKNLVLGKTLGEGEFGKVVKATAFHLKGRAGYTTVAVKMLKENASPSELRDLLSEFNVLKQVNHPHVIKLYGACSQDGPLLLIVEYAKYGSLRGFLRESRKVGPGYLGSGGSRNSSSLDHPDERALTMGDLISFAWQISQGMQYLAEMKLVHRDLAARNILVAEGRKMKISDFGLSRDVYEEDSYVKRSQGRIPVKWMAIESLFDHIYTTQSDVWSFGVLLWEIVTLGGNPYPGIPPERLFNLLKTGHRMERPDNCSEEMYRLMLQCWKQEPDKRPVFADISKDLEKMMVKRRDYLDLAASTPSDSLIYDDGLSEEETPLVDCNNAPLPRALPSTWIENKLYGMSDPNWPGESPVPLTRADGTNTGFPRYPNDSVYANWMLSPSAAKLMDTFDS
Sequence of Tyrosine-protein kinase Srms (Homo sapiens) (Q9H3Y6 whole entry): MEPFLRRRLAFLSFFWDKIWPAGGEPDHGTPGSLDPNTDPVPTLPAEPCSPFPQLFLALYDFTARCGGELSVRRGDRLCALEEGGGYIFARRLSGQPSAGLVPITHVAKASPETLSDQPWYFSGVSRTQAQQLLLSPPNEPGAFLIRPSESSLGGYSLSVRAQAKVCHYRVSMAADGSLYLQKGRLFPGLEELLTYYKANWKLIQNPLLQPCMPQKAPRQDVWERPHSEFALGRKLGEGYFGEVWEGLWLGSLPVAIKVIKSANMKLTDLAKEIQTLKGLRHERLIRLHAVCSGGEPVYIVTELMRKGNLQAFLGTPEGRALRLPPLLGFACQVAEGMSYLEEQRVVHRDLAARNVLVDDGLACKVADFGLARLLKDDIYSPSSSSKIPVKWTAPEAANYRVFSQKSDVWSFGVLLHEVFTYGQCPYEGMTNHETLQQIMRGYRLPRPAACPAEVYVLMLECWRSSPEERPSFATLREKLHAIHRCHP
Sequence of Macrophage-stimulating protein receptor (Homo sapiens) (Q04912 25-304 limits assumed): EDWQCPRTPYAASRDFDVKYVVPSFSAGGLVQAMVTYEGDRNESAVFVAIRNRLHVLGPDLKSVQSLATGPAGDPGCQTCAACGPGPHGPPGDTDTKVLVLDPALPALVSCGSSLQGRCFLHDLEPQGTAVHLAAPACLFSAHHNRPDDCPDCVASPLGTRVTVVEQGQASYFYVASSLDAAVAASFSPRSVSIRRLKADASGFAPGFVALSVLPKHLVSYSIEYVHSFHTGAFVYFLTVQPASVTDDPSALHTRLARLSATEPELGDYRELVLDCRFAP
Sequence of Macrophage-stimulating protein receptor (Homo sapiens) (Q04912 310-1400 limits assumed): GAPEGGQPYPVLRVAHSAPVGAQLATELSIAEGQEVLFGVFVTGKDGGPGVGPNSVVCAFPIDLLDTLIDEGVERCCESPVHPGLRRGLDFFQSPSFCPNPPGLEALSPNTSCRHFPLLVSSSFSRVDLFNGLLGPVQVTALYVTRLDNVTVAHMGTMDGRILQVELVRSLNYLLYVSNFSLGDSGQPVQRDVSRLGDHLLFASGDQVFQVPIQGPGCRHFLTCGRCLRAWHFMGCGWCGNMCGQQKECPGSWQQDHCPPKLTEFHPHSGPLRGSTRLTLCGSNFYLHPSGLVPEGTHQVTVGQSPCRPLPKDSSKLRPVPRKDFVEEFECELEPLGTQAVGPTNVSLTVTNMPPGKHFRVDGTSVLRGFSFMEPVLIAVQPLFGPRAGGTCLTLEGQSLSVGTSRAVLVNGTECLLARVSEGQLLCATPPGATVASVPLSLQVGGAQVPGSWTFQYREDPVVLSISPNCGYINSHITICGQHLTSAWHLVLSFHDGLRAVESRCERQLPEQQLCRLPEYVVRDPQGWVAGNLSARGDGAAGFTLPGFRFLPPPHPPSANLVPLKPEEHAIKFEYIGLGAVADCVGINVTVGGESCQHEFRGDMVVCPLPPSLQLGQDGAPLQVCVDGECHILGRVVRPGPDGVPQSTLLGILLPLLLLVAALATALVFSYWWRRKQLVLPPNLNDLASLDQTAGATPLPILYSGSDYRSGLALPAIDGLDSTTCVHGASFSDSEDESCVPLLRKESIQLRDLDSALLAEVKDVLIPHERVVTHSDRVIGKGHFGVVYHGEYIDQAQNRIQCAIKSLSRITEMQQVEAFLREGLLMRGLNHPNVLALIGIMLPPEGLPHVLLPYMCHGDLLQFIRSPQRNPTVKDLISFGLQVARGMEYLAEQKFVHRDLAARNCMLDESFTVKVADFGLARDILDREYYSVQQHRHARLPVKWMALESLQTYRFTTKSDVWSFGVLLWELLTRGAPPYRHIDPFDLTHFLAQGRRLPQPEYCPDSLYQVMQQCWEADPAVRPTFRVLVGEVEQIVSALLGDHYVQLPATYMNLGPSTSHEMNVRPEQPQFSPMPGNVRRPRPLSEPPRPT
Sequence of Platelet-derived growth factor receptor beta (Homo sapiens) (P09619 whole entry): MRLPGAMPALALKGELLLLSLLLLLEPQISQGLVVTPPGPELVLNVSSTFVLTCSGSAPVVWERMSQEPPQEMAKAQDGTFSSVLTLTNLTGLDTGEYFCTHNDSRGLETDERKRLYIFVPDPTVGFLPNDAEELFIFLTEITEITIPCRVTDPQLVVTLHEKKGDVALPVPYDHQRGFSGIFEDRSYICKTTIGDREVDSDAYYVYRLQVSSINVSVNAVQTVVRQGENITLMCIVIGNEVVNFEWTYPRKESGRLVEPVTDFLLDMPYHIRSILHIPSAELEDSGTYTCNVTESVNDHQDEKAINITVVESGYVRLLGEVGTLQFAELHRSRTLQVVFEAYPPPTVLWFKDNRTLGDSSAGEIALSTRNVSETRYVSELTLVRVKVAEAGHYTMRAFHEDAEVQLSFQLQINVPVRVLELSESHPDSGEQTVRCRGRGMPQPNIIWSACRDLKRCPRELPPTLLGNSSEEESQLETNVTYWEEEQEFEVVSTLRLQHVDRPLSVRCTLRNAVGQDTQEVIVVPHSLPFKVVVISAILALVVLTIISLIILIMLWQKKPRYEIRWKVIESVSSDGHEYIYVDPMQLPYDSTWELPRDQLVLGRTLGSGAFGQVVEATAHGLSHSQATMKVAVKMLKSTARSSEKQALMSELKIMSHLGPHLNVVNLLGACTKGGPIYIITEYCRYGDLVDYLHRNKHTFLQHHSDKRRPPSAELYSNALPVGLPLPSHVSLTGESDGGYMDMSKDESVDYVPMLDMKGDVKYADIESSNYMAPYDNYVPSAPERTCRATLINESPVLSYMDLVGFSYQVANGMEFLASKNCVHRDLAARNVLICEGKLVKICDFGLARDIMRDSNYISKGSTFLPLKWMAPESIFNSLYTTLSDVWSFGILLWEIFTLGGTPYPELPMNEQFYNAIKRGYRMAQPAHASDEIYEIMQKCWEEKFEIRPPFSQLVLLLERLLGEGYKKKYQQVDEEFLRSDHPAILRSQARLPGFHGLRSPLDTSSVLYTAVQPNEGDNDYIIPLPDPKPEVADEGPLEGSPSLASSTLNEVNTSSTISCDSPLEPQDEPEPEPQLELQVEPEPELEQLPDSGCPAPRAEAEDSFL
Sequence of Proto-oncogene tyrosine-protein kinase receptor Ret (Homo sapiens), P07949 [V804L] (P07949 whole entry V804L): as the sequence (P07949 whole entry) above, with V804L counted along it
Sequence of Proto-oncogene tyrosine-protein kinase receptor Ret (Homo sapiens), P07949 [Y791F] (P07949 whole entry Y791F): as the sequence (P07949 whole entry) above, with Y791F counted along it
Sequence of Proto-oncogene tyrosine-protein kinase Src (Homo sapiens) (P12931 2-536 limits assumed): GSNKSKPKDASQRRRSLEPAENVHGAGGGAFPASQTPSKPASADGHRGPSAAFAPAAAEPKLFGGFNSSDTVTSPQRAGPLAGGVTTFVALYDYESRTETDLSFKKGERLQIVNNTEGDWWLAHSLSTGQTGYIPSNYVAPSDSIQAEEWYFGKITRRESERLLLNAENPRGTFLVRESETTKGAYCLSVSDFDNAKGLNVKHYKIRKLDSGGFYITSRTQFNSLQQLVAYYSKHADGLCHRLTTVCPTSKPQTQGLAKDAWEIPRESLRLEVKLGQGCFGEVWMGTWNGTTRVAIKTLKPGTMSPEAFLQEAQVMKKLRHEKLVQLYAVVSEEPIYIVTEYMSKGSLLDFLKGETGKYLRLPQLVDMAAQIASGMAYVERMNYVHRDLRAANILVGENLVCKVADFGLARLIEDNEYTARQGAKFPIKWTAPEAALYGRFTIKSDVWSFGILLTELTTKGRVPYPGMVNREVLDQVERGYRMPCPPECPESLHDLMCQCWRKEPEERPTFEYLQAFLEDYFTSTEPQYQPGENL

As usually defined, the inhibition is the drop in the measured response relative to a control, in per cent. In the case of `CC(C)COC(=O)c1ccc2c(c1)/C(=C/Nc1ccc(S(N)(=O)=O)cc1)C(=O)N2`, the inhibition was 86% in assay [1]; -0.58% in assay [2]; 1.92% in [3]; 2.4% in [4]; 16.5% in assay [5]; 34% in [6]. For the same compound, the inhibition in assay [7] was 78%; in assay [8] it was 54.5%; in assay [9], 82.4%; in assay [10], 25.2%; in assay [11], 69.9%; in assay [12] it was -0.4%. Further, the inhibition worked out at 16.7% in assay [13]; 1.71% in [14]; 15.3% in [15]; 2.28% in [16]; 39.5% in assay [17]; 5.32% in assay [18]. Further, the inhibition in [19] was 3.32%; in [20], 4.14%.

For `COc1ccc(CNC(=O)c2ccc(-c3cc(-c4nnc(C)o4)ccc3C)cc2)cc1`, the inhibition in assay [1] was 13%; in [2], 0.66%; in [3], 1.5%; in assay [4], -0.09%; in assay [5] it was 5.83%; in [6], 7.22%. In addition, the inhibition in [7] amounted to 7.69%; in [8], 14%; in assay [9], 15.8%; in assay [10] it was 6.44%; in assay [11] it was 19.9%; in assay [12], 10.5%. The inhibition in [13] came out at 3.7%; in [14] it was 6.1%; in [15], 5.4%; in assay [16], 1.18%; in [17], 2.9%; in assay [18] it was 3.8%. Moreover, the inhibition in assay [19] was found to be 8.13%; in assay [20], 2.81%.

In the case of `CN(C)CCOc1ccc(-c2nc(-c3ccncc3)c(-c3ccc4c(c3)CC/C4=N\O)[nH]2)cc1`, the inhibition in [1] is 15.7%; in assay [2], 2.18%; in [3], 1.99%; in assay [4], 5.76%; in assay [5], 10.5%; in assay [6], 5.96%. Also, the inhibition in [7] was 7.06%; in assay [8] it was 3.07%; in assay [9], 6.45%; in assay [10] it was 2.28%; in assay [11], 20.2%; in assay [12], -1.14%. The inhibition in assay [13] is 7.41%; in [14], 3.61%; in assay [15] it was 5.38%; in [16], 0.25%; in assay [17], 11.9%; in [18] it was -1.81%. The inhibition is -0.6% in assay [19] and -2.98% in [20].

On to `CCc1nn2ncccc2c1-c1ccnc(NC2CC2)n1`, for which the inhibition in assay [1] is 13.8%; in assay [2], 1.9%; in assay [3] it was 1.77%; in assay [4] it was -3.19%; in assay [5] it was 2.45%; in assay [6], 3.64%. Also, the inhibition worked out at 2.46% in assay [7]; 3.6% in assay [8]; 2.94% in [9]; 5.5% in [10]; 6.92% in assay [11]; 6.26% in assay [12]. Moreover, the inhibition was 6.01% in [13]; 4.86% in assay [14]; 5.32% in assay [15]; 6.38% in [16]; 7.08% in assay [17]; 1.77% in assay [18]. The inhibition in assay [19] amounted to 1.02%; in assay [20] it was 0.63%.

Turning to `CCn1c(-c2nonc2N)nc2ccccc21`, the inhibition in [1] was 5.69%; in assay [2] it was 0.05%; in assay [3], 1.69%; in [4], 4.43%; in [5], 7.84%; in assay [6] it was 1.65%. Moreover, the inhibition in assay [7] turned out to be 3.15%; in assay [8], 2.56%; in assay [9], 0.52%; in [10] it was 4.13%; in [11], 3.18%; in [12] it was 1.17%. Further, the inhibition in assay [13] was 2.21%; in assay [14] it was 9.11%; in [15] it was 15.9%; in assay [16], 11.4%; in assay [17], 6.84%; in assay [18] it was 1.09%. Further, the inhibition was 2.1% in assay [19] and 0.68% in assay [20].

On to `CC1=C(C(=O)Nc2cc(Cl)c3[nH]ncc3c2)C(c2ccc(C(F)(F)F)cc2)CC(=O)N1` (stereo not given), for which the inhibition in assay [1] stood at 3.69%; in assay [2] it was 3.64%; in assay [3], 7.85%; in assay [4], 5.71%; in assay [5], 9.35%; in assay [6] it was 4.22%. Also, the inhibition amounted to 15.2% in assay [7]; 4.98% in assay [8]; 33.3% in assay [9]; 2.42% in [10]; 18.1% in [11]; 13.4% in [12]. The inhibition was 11.4% in assay [13]; 4.57% in [14]; 6.5% in assay [15]; 1.84% in assay [16]; 30.8% in assay [17]; -1.35% in [18]. For the same compound, the figures for the inhibition in assay [19] and in assay [20] were 3.11% and -2.63%, respectively.

On to `COc1ccc(-c2cc(-c3c[nH]nc3-c3ccccn3)ccn2)cc1`, for which the inhibition in [1] came to 31.9%; in assay [2] it was 3.08%; in [3] it was 2.92%; in assay [4], 7.68%; in assay [5], 13.9%; in assay [6], 5.33%. The inhibition is 5.9% in assay [7]; 4.29% in [8]; 5.73% in assay [9]; 6.24% in assay [10]; 17.4% in [11]; 2.4% in assay [12]. Besides, the inhibition in assay [13] is 21.3%; in assay [14] it was 3.05%; in assay [15] it was 8.62%; in assay [16] it was 0.76%; in [17], 11.1%; in assay [18], -2.06%. Besides, the inhibition in [19] is 0.71%; in assay [20], -6.85%.

Consider `COc1cc(N2CCN(C(C)C)CC2)ccc1Nc1nc(Nc2ccc(F)cc2C(N)=O)c2cc[nH]c2n1`, for which the inhibition in assay [1] was 26.9%; in assay [2], 2.93%; in assay [3] it was 12.7%; in assay [4], 95.5%; in assay [5] it was 97.8%; in assay [6] it was -3.34%. In addition, the inhibition in assay [7] is 9.44%; in assay [8], 8.15%; in assay [9], 43.8%; in assay [10], 4.48%; in assay [11] it was 16.6%; in [12], 0.61%. The inhibition was -0.44% in assay [13]; 51.8% in assay [14]; 81.8% in [15]; 6.34% in [16]; 10.4% in assay [17]; 1.36% in assay [18]. In addition, the values for the inhibition in assay [19] and in [20] were 7.98% and 0.19%, respectively.

Take `CNC(=O)c1cc(-c2ccc(F)cc2)cc(-c2ccc(S(=O)(=O)N3CCCC3)cc2)c1N`: the inhibition turned out to be 6.26% in assay [1]; 2.42% in [2]; 2.21% in [3]; 2.65% in assay [4]; 7.64% in assay [5]; 2.88% in assay [6]. The inhibition in assay [7] amounted to 2.96%; in [8], 2.49%; in [9] it was 5.41%; in [10] it was 3.21%; in assay [11], 2.82%; in assay [12], 1.89%. Moreover, the inhibition in assay [13] came to 4.58%; in assay [14], 4.64%; in assay [15], 6.55%; in [16], 5.46%; in assay [17] it was 6.17%; in assay [18], 2.11%. In addition, the inhibition in [19] is -2.91%; in assay [20], -0.29%.

As to `CCn1cc(-c2ccnc3[nH]ccc23)c(-c2cccc(NC(=O)Nc3ccc(OCc4ccccc4)cc3)c2)n1`, the inhibition in [1] is 3.09%; in assay [2] it was 1.32%; in [3], 1.39%; in assay [4], 3.44%; in assay [5], 3.88%; in assay [6], 0.08%. Besides, the inhibition in [7] is 0.88%; in assay [8], 0.99%; in assay [9] it was 0.01%; in assay [10], 2.29%; in [11], 11.9%; in assay [12], -0.2%. In addition, the inhibition in [13] is 23.8%; in assay [14], 1.33%; in assay [15], 0.45%; in assay [16], 1.17%; in assay [17] it was 6.43%; in assay [18] it was -1.11%. The inhibition in assay [19] was -1.61%; in assay [20] it was -1.9%.

As for `CCCN(CCS(C)(=O)=O)Cc1ccc(-c2ccc3ncnc(Nc4ccc(OCc5cccc(F)c5)c(Cl)c4)c3c2)o1`, the inhibition in [1] is 8.69%; in [2], 0.49%; in assay [3], 2.46%; in assay [4], 3.28%; in [5] it was -1.09%; in assay [6], 4.68%. In addition, the inhibition in [7] was 7.59%; in [8] it was 1.01%; in [9], 5.01%; in [10], 2.4%; in assay [11], 2.22%; in [12], 2.96%. Further, the inhibition in assay [13] came to 4.1%; in assay [14], 2.72%; in assay [15], 6.67%; in [16], 3.8%; in [17] it was 6.22%; in assay [18], 1.1%. For the same compound, the inhibition in assay [19] is 2.29%; in assay [20], -1.64%.

For `N#Cc1c(NC(=O)CN2CCOCC2)sc2c1CCCC2`, the inhibition amounted to 8.2% in assay [1]; 2.9% in assay [2]; 1.5% in assay [3]; 9.37% in assay [4]; 14.3% in assay [5]; 4.27% in assay [6]. For the same compound, the inhibition in assay [7] is 7.18%; in assay [8], 1.54%; in assay [9] it was 8.77%; in [10], 5.41%; in assay [11] it was 8.63%; in [12], -0.19%. Also, the inhibition is 6.37% in [13]; 6.7% in assay [14]; 13% in [15]; -1.56% in assay [16]; 7.9% in assay [17]; -1.35% in assay [18]. The inhibition in [19] was 0.73%; in assay [20], -0.42%.
